Screening data (PubChem)
3T3 cytotox = NIH 3T3 cell cytotoxicity. NIH 3T3 viability, CellTiter-Glo ATP luminescence, 48-72 h. AID 1345082. 94,000 compounds, 4.3% hits. Potency, µM (titrated, usually from 96.7 µM), inactives show top-dose activity change, negative = cytotoxicity, hits mostly inhibitors; further: nearly all actives have a fitted effect of over 55% in size
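ATP-dependent luminescence (CellTiter-Glo) served as the viability signal for NIH 3T3 cells treated with compound for 48 or 72 hr at 37 °C.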
Luciferase inh = inhibitors of firefly (Photinus pyralis) luciferase | P08659 | purified P. pyralis luciferase, luminescence, biochemical | Potency, µM (doses to about 115 µM), most hits filed as inhibitors | 76,000 compounds, 2.5% hits; further: nearly all actives have a fitted effect of over 65% in size
Target sequence (P08659 whole entry, looked up): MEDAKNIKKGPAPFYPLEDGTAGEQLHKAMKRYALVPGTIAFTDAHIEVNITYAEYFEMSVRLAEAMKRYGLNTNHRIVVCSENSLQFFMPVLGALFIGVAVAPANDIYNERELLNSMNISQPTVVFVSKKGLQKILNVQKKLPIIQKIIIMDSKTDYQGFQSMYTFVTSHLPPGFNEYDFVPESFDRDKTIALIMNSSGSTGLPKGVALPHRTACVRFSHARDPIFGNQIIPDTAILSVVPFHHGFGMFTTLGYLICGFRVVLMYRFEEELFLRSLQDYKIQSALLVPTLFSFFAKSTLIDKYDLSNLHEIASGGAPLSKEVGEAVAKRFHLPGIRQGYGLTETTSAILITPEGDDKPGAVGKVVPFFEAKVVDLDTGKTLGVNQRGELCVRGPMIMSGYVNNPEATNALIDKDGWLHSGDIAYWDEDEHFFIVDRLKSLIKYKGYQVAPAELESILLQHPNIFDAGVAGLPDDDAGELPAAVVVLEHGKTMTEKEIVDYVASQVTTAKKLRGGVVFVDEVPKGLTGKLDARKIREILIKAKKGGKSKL
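Luminescence read by CCD imaging after purified firefly luciferase (10nM final) was added to substrate buffer holding 10uM D-luciferin and 10uM ATP, pH 7.5, pre-dosed with compound.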
HEK cytotox = kills HEK 293 cells | HEK 293 viability, ATP luminescence (CellTiter-Glo), 48-72 h | Potency, µM (highest dose often 115 µM), for inactives: top-dose activity change, negative = cytotoxicity, usual class: inhibitors | 94,000 compounds, 6.6% hits | AID 1345083; further: nearly all actives have a fitted effect of over 60% in size
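Cytotoxicity was scored by loss of ATP-coupled luminescence (CellTiter-Glo) in HEK 293 cells. Compound treatment ran 48 or 72 hr at 37 degree Celsius, 5% CO2, 95% humidity.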
NPR1 antag = human Npr1 receptor antagonism | P16066 | HEK293 hNpr1 GloSensor cGMP, ANP-stimulated luminescence | Potency, µM (series often up to 46.3 µM), for the others: at the top dose activity change, negative = inhibition, hits mostly inhibitors | 76,000 compounds, 1.6% hits; calls by dose curve; further: nearly all actives have a fitted effect of over 60% in size
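Compound pre-incubated 30 min at room temperature on GloSensor-loaded HEK293 cells stably carrying hNpr1 and the pGS-40F cGMP biosensor. Stimulation uses hNppA at 0.1 nM final; luminescence is taken at baseline and 20 min post-agonist.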
* = called active by the depositor; i = inactive; ? = inconclusive; / = no result given; ! = not active in a repeat; [ ] = remark or other dose. Compounds with a hit are over-represented: about 11% of the library has one in this group of screens. Unless noted, the call rests on the fitted dose curve; in most records, active means well fitted curve in the direction sought with a large enough effect; inconclusive means small, poorly fitted or top-dose-only effect, or another doubt; inactive means no such curve, though single readings can be large; an effect the other way counts as inactive or inconclusive. On the % scale 0 is the no-effect control and ±100 the full control effect; potency means the concentration at half of the fitted maximal effect.

SMILES	3T3 cytotox	Luciferase inh	HEK cytotox	NPR1 antag
O=C(Nc1ccc(F)c(Cl)c1)N1CCCC(Cn2c(C3CC3)nc3cccnc32)C1 (centres undefined)	?	i	?	-19.6%
COc1ccc(C(=O)N[C@H]2CO[C@H]3[C@@H]2OC[C@@H]3n2cc(CC3CCCCC3)nn2)cc1	?	i	?	-26.2%[70.6 µM]
O=[S+]([O-])(NC1CCN(c2nccc(Nc3ccccc3F)n2)CC1)c1cccs1	44.7µM*	/	44.7µM*	/
Cc1cc(CNC(=O)c2cc(-c3ccccc3)cc3c2OCCN3C)no1	?	i	100µM*	2.6%[70.6 µM]
COc1ccc(-c2nc(-c3c(C)noc3C)cc3c2cc(-c2ccccc2)n3C)cn1	50.1µM*	i	?	-17.4%[70.6 µM]
CCCn1cc(C2CCN(S(=O)(=O)c3c(C)c(C)cc(C)c3C)CC2)c2ccccc21	-6.6%	i	?	-0.2%
CN(C)Cc1ccc(-c2cc(-c3ccncc3)c3cncn3c2)cc1	?	?	89.1µM*	-2.2%[70.6 µM]
O=C(CN1C(=O)NC(c2ccc(Cl)cc2)C2=C1COC2=O)Nc1ccc(C(F)(F)F)cc1 (centres undefined)	22.4µM*	i	?	?
O=C(NCCn1cccc1-c1nc(-c2ccc3c(c2)OCO3)no1)C1(c2ccccc2)CC1	?	20µM*	44.7µM*	-14.3%
O=c1n(-c2ccc(C(F)(F)F)cc2)nc2n1CCN(Cc1ccccn1)C2	?	?	?	4.5%
CCCn1c(C)cnc1CC1CCN(C(=O)CCC2CCCC2)C1 (centres undefined)	-4.9%	/	-21.5%	/
COc1cccc(-c2cc3c(=O)n(CCNC(=O)C4CCCCC4)ccn3n2)c1	-24.2%	?	?	?
O=C1Cc2c(-c3ccccc3Oc3ccccc3)n[nH]c2CN1Cc1ccccn1	?	i	?	-4.7%[70.6 µM]
CCNC(=O)NC[C@@H]1C=C(C)[C@H](CC(=O)NCCN(C)C)C[C@H]1C(C)C	i	i	i	6.3%[70.6 µM]
O=C(CCC1CCCC1)N1CCC2(CC1)CC(N(Cc1ccccc1)C1CC1)CCO2 (centres undefined)	?	i	?	-1.4%
O=[S+]1([O-])NC2(CCN(Cc3ccccc3C(F)(F)F)C2)CNc2ccccc21 (centres undefined)	?	i	39.8µM*	-3.1%
COCCCNC(=O)c1ccc2oc(-c3ccncc3)nc2c1	-22.2%[138 µM]	/	-22.8%[172 µM]	/
COc1ccc(-c2cc3c(=O)n(CCNC(=O)c4cccc(OC)c4OC)ccn3n2)cc1	?	6.31µM*	35.5µM*	-15.1%
COc1ccc(F)cc1-c1ccc(CN2CCCCC2C(=O)NCc2cccnc2)cc1 (centres undefined)	?	/	50.1µM*	/
O=c1cc(N2CCOCC2)oc2c(NCc3ccc(F)cc3)nccc12	25.1µM*	i	?	3.9%[70.6 µM]
Cc1nn(-c2ccccc2)c2c1C(C)N(CC1CN(C(=O)c3ccc(Cl)cc3)C1)C2=O (centres undefined)	35.5µM*	/	?	/
N#Cc1cccc(-c2ccnc(N[C@H]3CO[C@H]4[C@@H]3OC[C@H]4OC(=O)Nc3ccccc3)n2)c1	-12.0%	?	-28.4%	-10.1%
CO[C@H]1C[C@@H](O)C12CCN(C(=O)CCc1ccc(-c3cccs3)o1)CC2	?	i	25.1µM*	?
COCCNC(=O)CCCN1C(=O)COc2ccc(C(=O)COc3ccc(C(C)(C)C)cc3)cc21	?	14.1µM*	?	-16.1%
O=C(c1ccco1)N1CCC(N2C(=O)[C@H]3CN(Cc4ccccc4)C[C@H]3C2=O)CC1	-23.6%	/	-27.1%	/
SMILES	3T3 cytotox	Luciferase inh	HEK cytotox	NPR1 antag
CCOC(=O)C1CCN(C(=O)c2ccc3nnc(-c4ccccc4OC)n3c2)CC1	-5.1%	/	4.5%	/
Cc1ccc(S(=O)(=O)N[C@H]2CC(C)(C)[C@@H]3C[C@@](C)(O)CC[C@]23CCC(=O)NCCc2c[nH]c3ccccc23)cc1	79.4µM*	i	?	3.8%
Cc1ccccc1N1CCN(C(=O)c2cc3cn(C4CC4)cc3s2)CC1	?	i	79.4µM*	-17.6%
Cc1ncc2n1C(=O)N(C1CCN(Cc3ccccc3)CC1)C2	?	i	100µM*!	7.2%[70.6 µM]
N#Cc1ccc(CN2CCCC3(C2)NC(=O)c2ccccc2O3)cc1 (centres undefined)	?	i	89.1µM*	?
Cc1nc(C)c(C(=O)N2CCC[C@H](n3c(=O)n(Cc4ccccc4)c4cccnc43)C2)s1	-14.5%	i	39.8µM*	-8.3%
O=C(Nc1ccc2c(c1)OCCO2)C1CCN(C(=O)N2CC3CC(C2)[C@H]2CCCC(=O)N2C3)CC1 (some centres undefined)	3.6%	20µM*	5.0%	3.3%
COc1cccc(F)c1-c1ncc2c(n1)OCCN(c1cccc(C(F)(F)F)c1)C2=O	?	i	?	3.5%[70.6 µM]
CN1CCc2c([nH]c3ccccc23)C12CCN(C(=O)c1ccsc1)CC2	?	i	39.8µM*	-4.9%
O=C1CCN(S(=O)(=O)c2ccccc2)CCCN(Cc2ccccc2)CCN1	-7.0%	i	i	1.5%
O=C(c1ccccc1F)N1CCCC(C(=O)N2CCCC(c3nc4ccncc4[nH]3)C2)C1 (centres undefined)	-35.7%	/	-21.5%	/
COc1cc(F)ccc1-c1nccc2c(=O)cc(N3CCOCC3)oc12	44.7µM*	i	-6.4%[172 µM]	1.6%[70.6 µM]
c1cncc(-c2cnc3n[nH]c(-c4ccc5c(c4)OCO5)c3n2)c1	?	i	28.2µM*	-18.4%[70.6 µM]
O=c1cc(N2CCOCC2)oc2c(Nc3ccccn3)nccc12	?	i	-20.6%[172 µM]	4.6%[70.6 µM]
CC(C)c1nc2c(c(-c3ccc(Cl)cc3)n1)CN([S+](=O)([O-])c1cccc(C(F)(F)F)c1)CC2	0.2%	i	-2.6%	1.1%
O=C(c1ccc(F)cc1)N1CCN(C(=O)c2nnn3c2COC(c2ccc(Cl)cc2)C3)CC1 (centres undefined)	?	i	39.8µM*	-25.5%
O=C(NCC1CCCCC1)c1noc(-c2ccc[nH]c2=O)n1	4.3%	i	15.1%	-1.0%
O=C1CC(c2ccccc2)N(Cc2ccncc2)CCCN(C(=O)COc2ccc(F)cc2)CCN1 (centres undefined)	-19.2%	i	?	0.5%
O=C(NCC1CCCCC1)C1CCc2nc(N3CCN(C(=O)C4CCC4)CC3)sc2C1 (centres undefined)	-10.8%	i	-38.4%	7.6%
CCC(C)NC(=O)C1CCN(C(=O)c2nnn3c2COC(c2ccc(C)cc2)C3)CC1 (centres undefined)	-16.5%	?	-3.8%	-2.2%
CC(=O)NC1(C)CCN(Cc2ccc(-c3ccc(N4CCOCC4)cc3)cc2)C1 (centres undefined)	?	?	?	-13.7%[70.6 µM]
CN(Cc1ccccc1C(F)(F)F)C(=O)c1cccc(Cl)c1	?	i	89.1µM*	0.0%[70.6 µM]
Cc1cc(C)cc(-c2ccc(CN3CCCC3C(=O)NCC3CC3)cc2)c1 (centres undefined)	39.8µM*	/	39.8µM*	/
COc1ccccc1-c1cnc(NCc2ccccc2)c2c1CCO2	25.1µM*	i	?	-12.4%[70.6 µM]
Cc1ccccc1-c1cccc(CCOc2cnc3c(ccn3CC(=O)O)c2)c1	-13.7%[138 µM]	i	?	-0.3%[70.6 µM]
